Measurements: ChEMBL document CHEMBL1157539, “Thousands of chemical starting points for antimalarial lead identification” (Nature, 2010)

Experiments:
Format in all cases: functional
[1] = test system: Plasmodium falciparum; test: GSK_TCMDC: Inhibition of Plasmodium falciparum 3D7 in whole red blood cells, using parasite LDH activity as an index of growth. Test compounds present at 2uM
[2] = test system: Plasmodium falciparum; test: GSK_TCMDC: Inhibition of Plasmodium falciparum Dd2 in whole red blood cells, using parasite LDH activity as an index of growth. Test compounds present at 2uM
[3] = test system: HepG2; test: GSK_TCMDC: Percent inhibition of human HepG2 cell line. Test compounds present at 10uM.

Row | Compound | Inhibition [1] [%] | Inhibition [2] [%] | Inhibition [3] [%]
1 | Cc1cccc2nc(-c3cccc(-c4cccc(CN5CCC(CO)CC5)c4)c3)[nH]c12.O=C(O)C(F)(F)F | 100 | 90 | 4
2 | Cc1cc(=O)oc2c1ccc1oc(C(O)c3ccc(Cl)cc3)c(C)c12 (stereo unspecified) | 95 | 96 | 0
3 | COc1ccc(S(=O)(=O)Nc2ccc(C(=O)NCc3ccccc3C(F)(F)F)cc2)cc1N1CCN(CC2CC2)CC1.O=C(O)C(F)(F)F | 92 | 5 | 27
4 | O=C(Nc1ccc(OCc2ccccc2)cc1)c1nc2ccccc2nc1Cl | 96 | 95 | 48
5 | CC(C)(C)c1cc(C(=O)N2CCN(c3ccc(C(F)(F)F)cn3)CC2)n(Cc2ccc(F)cc2)n1 | 88 | 26 | 4
6 | CCCCCC(C)(C)NC[C@@H](O)[C@H](Cc1ccccc1)NC(=O)c1cc(NCC)cc(N2CCCC2=O)c1.O=CO | 99 | 97 | 9
7 | COC(=O)C(NC(=O)NC1CCN(c2ccnc(Nc3ccc(F)cc3)n2)C1)c1ccccc1 (stereo unspecified) | 87 | 8 | 11
8 | CS(=O)(=O)Cc1cccc(Nc2ncc(Cl)c(Nc3cccnc3C(N)=O)n2)c1.Cl | 96 | 97 | 56
9 | CN1CCN(Cc2nc(-c3ccc4c(Nc5ccc(F)c(O)c5)ccnc4c3)cs2)CC1 | 100 | 100 | 0
10 | O=C(N[C@H]1CCN(Cc2ccc(OCCN3CCCC3)c3ccccc23)C1)c1ccc(Cl)c(Cl)c1.O=C(O)C(F)(F)F | 100 | 51 | 90
11 | CCCCCN1CCCC(NS(=O)(=O)c2ccc(C(=O)Nc3ccc(C(F)(F)F)cc3)cc2)C1.O=C(O)C(F)(F)F (stereo unspecified) | 98 | 20 | 41
12 | O=C(Nc1ccc2c(c1)CCN2C1CCN(Cc2cccc3cc[nH]c23)C1)c1ccco1 (stereo unspecified) | 88 | 86 | 0
13 | Br.N=C1c2ccccc2CN1CC(=O)c1ccc(Cl)c(Cl)c1 | 98 | 16 | 1
14 | CC(C)c1cc2c(cc1O)C(Cc1ccccc1Cl)N(C)CC2.Cl (stereo unspecified) | 97 | 33 | 0
15 | C=Cc1cc(NC(=O)N2CCc3cc(OC)c(C(F)(F)F)cc32)cc(-c2cccnc2)c1 | 92 | 20 | 7
16 | CCCCc1ccc(-c2ccc(-c3c(C)[nH]c(C)c(Br)c3=O)cn2)cc1.Cl | 98 | 96 | 0

Row | Compound | Inhibition [1] [%] | Inhibition [2] [%] | Inhibition [3] [%]
17 | COc1ccc(CNCc2ccc(-c3ccc(CNCCc4ccccc4)cn3)cc2)cn1.O=C(O)C(F)(F)F | 97 | 44 | 16
18 | COc1ccc2nccc([C@@H](O)CN3C4CCC3CC(NCc3ccc5c(n3)NC(=O)CS5)C4)c2n1.Cl (stereo partly specified) | 99 | 11 | 0
19 | COc1cc2nc(C)nc(Nc3ccc(Cc4ccccc4)cc3)c2cc1OC.Cl | 100 | 99 | 16
20 | COc1ccc(S(=O)(=O)N2CCOCC2)cc1NC(=O)c1cc2ccccc2o1 | 93 | 0 | 8
21 | Br.CCCN(CCCCCCNCCc1ccc(Cl)cc1)CCc1ccc(O)c(O)c1 | 91 | 11 | 26
22 | CN1CCN(CCCNCc2ccc(Nc3nccc(Nc4ccc(Oc5ccccc5)cc4)n3)cc2)CC1 | 100 | 9 | 17
23 | CC1(C)CN(CCC2CCC(NC(=O)/C=C/c3ccccc3F)CC2)Cc2ccc(C#N)cc21.Cl (stereo unspecified) | 89 | 82 | 0
24 | CC(C)c1ccc(NC(=O)c2ccc(C(=O)NC3CCN(CC4CCCCC4)C3)cc2)cc1.O=C(O)C(F)(F)F (stereo unspecified) | 93 | 26 | 35
25 | COc1ccc(CCNCCCCCNCCc2ccc(Cl)cc2)cc1OC.Cl | 100 | 0 | 32
26 | COc1ccc(CN2CCCC(Nc3ccc(F)c(F)c3)C2)c(O)c1 (stereo unspecified) | 95 | 83 | 14
27 | COc1ccc2[nH]c3ccccc3c(=O)c2c1 | 87 | 75 | 0
28 | O=c1cc(NCCCNCc2cccc(I)c2)[nH]c2ccccc12 | 90 | 9 | 10
29 | Cc1n[nH]c2ccc(-c3ccc4nccc(N5CCC(N)CC5)c4c3)cc12.Cl | 100 | 100 | 67
30 | Cl.N#Cc1ccc2c(c1)CN(CCC1CCC(NC(=O)c3cc4ccccc4cc3N)CC1)CC2 (stereo unspecified) | 80 | 52 | 5
31 | O=C(Nc1ccc(-c2cccc(-c3nc4ccccc4[nH]3)c2)cc1)Nc1ccc2c(c1)OCO2 | 100 | 65 | 55
32 | Cc1ccc(CNC(=O)[C@H](CC(C)C)Nc2cc(C)nc(NCc3ccccc3C)n2)cc1.O=C(O)C(F)(F)F | 87 | 35 | 3
